Data from publication PMC7819943, “Rice protein-binding microarrays: a tool to detect cis-acting elements near promoter regions in rice”.
In all, about 35,000 sequences were measured (“fluorescence intensity (a.u.)”: median about 10,000, highest 2% from about 52,000 on). Shown is part of a subset that was picked to be rich in the highest values.

What follows are sequences tested against T1, OsWOX13 (Oryza sativa, UniProt Q5QMM3 1-267) (assay: protein-binding microarray (RPBM); PBS, 2% BSA, 51.3 ng/ul salmon testes DNA, 50 uM zinc acetate, 200 nM TF, 25 C, 1 h; high values mean tight binding). Conditions: protein: recombinant; tags: N-terminal polyhistidine and DsRed monomer fusion (pET32a); label: CyDye5-dUTP incorporated in the synthesized complementary strand; 3' TTTTT single-stranded linker to array surface; dsDNA, one strand shown.
T1 sequence: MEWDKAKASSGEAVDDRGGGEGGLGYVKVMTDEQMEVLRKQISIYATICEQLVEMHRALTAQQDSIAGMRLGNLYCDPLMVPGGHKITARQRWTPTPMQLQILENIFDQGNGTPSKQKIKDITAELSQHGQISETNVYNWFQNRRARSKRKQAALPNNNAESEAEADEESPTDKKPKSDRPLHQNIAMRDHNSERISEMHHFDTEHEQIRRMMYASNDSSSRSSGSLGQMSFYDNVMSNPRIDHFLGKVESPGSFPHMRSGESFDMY
Method in brief: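 Binding signal here means per-feature fluorescence intensity in arbitrary units. The values were read on an Axon 4000B scanner after a custom Agilent array, double-stranded by primer extension with Cy5-dUTP, was incubated with 200 nM protein at 25 °C for 1 h in PBS with 2% BSA, salmon testes DNA and 50 µM zinc acetate, then washed. The proteins were transcription factors with an N-terminal polyhistidine tag and DsRed, expressed in E. coli BL21-CodonPlus and purified on Ni–NTA.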
With “ACCCAGTAATTTCCAAATCTAAAGATAGGAGATTTTAGGACGGAGTCACCTAGTGCAG” the binding signal was 6740 fluorescence intensity (a.u.). With “AGGGAAAGTTGTGATTGAGGGAGGATGTTAGATAATGTTACGGAGTCACCTAGTGCAG” the binding signal was 10100 fluorescence intensity (a.u.). With “TATAATTATTAATAATTAATTAATTATATATTAATTATTTCGGAGTCACCTAGTGCAG” the binding signal was 26700 fluorescence intensity (a.u.). In the case of “CAGTATATAAATAATTTGAATTAGATGAGATATATCCTAGCGGAGTCACCTAGTGCAG”, the binding signal is reported as 8160 fluorescence intensity (a.u.). With “TTAATTGATCAATAATCACTGTTCCTTCTCAAGTAGTCAACGGAGTCACCTAGTGCAG” the binding signal was 64600 fluorescence intensity (a.u.). “CGGTAGTGATTGATTCGGATGATTTCACCAGTAGGATTGGCGGAGTCACCTAGTGCAG” was tested, and the binding signal was 65300 fluorescence intensity (a.u.). With “GTTAATTGATTAGCAAAAGGTACTATACATATATTCTTTTCGGAGTCACCTAGTGCAG” the binding signal was 33800 fluorescence intensity (a.u.). In the case of “GTAAATATTAATGAATTGCTTGTTTATGTTTAAATAAATGCGGAGTCACCTAGTGCAG”, the binding signal is reported as 4960 fluorescence intensity (a.u.). For “GTCAAATTTATGGCATTGATAGAGTTTTAGTAGGGGTGTTCGGAGTCACCTAGTGCAG”, the binding signal was 21000 fluorescence intensity (a.u.). “TGATGGATTAATATATGATTAATTAAGTATTAGCTTAAACCGGAGTCACCTAGTGCAG” was tested, and the binding signal was 13200 fluorescence intensity (a.u.). With “TAAGATAAATTAATTGGTAACCTTGTATGTCCATAAGGGTCGGAGTCACCTAGTGCAG” the binding signal was 45400 fluorescence intensity (a.u.). With “CCATTAATTATGTTGGACATAATTAAGAGAATTTGCTAAACGGAGTCACCTAGTGCAG” the binding signal was 52300 fluorescence intensity (a.u.). “TAAATTTATAGTCAATTGTAGCATGAGCTCTAATAAACTGCGGAGTCACCTAGTGCAG” was tested, and the binding signal was 4880 fluorescence intensity (a.u.). In the case of “GTTTGGATTGATTATTGGGACAGTGAAATTGACCATTTGACGGAGTCACCTAGTGCAG”, the binding signal is reported as 39600 fluorescence intensity (a.u.). “GGTATGATAAACTTGACTAATTATACCATTGGATCATTGTCGGAGTCACCTAGTGCAG” was tested, and the binding signal was 11000 fluorescence intensity (a.u.). “TCTAAATTAATCTTTAGTTCTTGACCGCAAAATATGAAGCCGGAGTCACCTAGTGCAG” was tested, and the binding signal was 14800 fluorescence intensity (a.u.). In the case of “CTAATCTAATCATCGGATTAGGAAATAAGTAAGCAAACAACGGAGTCACCTAGTGCAG”, the binding signal is reported as 6880 fluorescence intensity (a.u.). In the case of “CCAAATTCATCTTAATGTTTGATTATGATCAGCATCTTATCGGAGTCACCTAGTGCAG”, the binding signal is reported as 4610 fluorescence intensity (a.u.). With “GAATGGTCCAACAAGGAGACTGAGGAATGGTCAACACATTCGGAGTCACCTAGTGCAG” the binding signal was 59700 fluorescence intensity (a.u.). In the case of “TAATTAATAATTAATTAATTATGTGTTAATTGCTTGCTCCCGGAGTCACCTAGTGCAG”, the binding signal is reported as 65500 fluorescence intensity (a.u.). With “TGATTGTACGTATTCTGATTGATTGCTTATCGATATCTCACGGAGTCACCTAGTGCAG” the binding signal was 26100 fluorescence intensity (a.u.). In the case of “AAATTTTGATTTTAAAACTTAATTGTAAAGTTGACTTTAACGGAGTCACCTAGTGCAG”, the binding signal is reported as 9040 fluorescence intensity (a.u.). For “CTGATTAAGATCACTAATTGATCTGTCCACATTGCATCCTCGGAGTCACCTAGTGCAG”, the binding signal was 54800 fluorescence intensity (a.u.). With “ATTTAAATCATCATCTATAGTCAATCTAATAGCTCACTCACGGAGTCACCTAGTGCAG” the binding signal was 8910 fluorescence intensity (a.u.). In the case of “CCATATAATTATGCTTGTTATTATGTGACAAAGAGCGGGTCGGAGTCACCTAGTGCAG”, the binding signal is reported as 25400 fluorescence intensity (a.u.). For “ACTAAATTGGGTTGGGGTGCCTCCTCCTTCCTTTCTTTCTCGGAGTCACCTAGTGCAG”, the binding signal was 21000 fluorescence intensity (a.u.). With “TGCTGTAATTACTTTTCTGTAATTTGGATTAATCCTTCGCCGGAGTCACCTAGTGCAG” the binding signal was 40800 fluorescence intensity (a.u.). With “TGATGGGAAAACTTTAAAATTAATTTTGAATTTAAGGTTGCGGAGTCACCTAGTGCAG” the binding signal was 4960 fluorescence intensity (a.u.). For “TTCGTTCATCATCAATCAAAACATGGGACTATAAGGATTTCGGAGTCACCTAGTGCAG”, the binding signal was 7300 fluorescence intensity (a.u.). “TCTACTAATTTAAAGTTGCAGTGTTCCTCCTCCCTCCTACCGGAGTCACCTAGTGCAG” was tested, and the binding signal was 10700 fluorescence intensity (a.u.). For “AACAAATAAATTACTATTAGAGTAGGATGTTCGGCAAAGTCGGAGTCACCTAGTGCAG”, the binding signal was 7390 fluorescence intensity (a.u.). “ACCATCATCAATTGATAGTTCTTGTTTCTCTAGTAGTAAGCGGAGTCACCTAGTGCAG” was tested, and the binding signal was 9360 fluorescence intensity (a.u.). For “ATATATAATCATTGATCTTAATTATTGAGTGTCAGTAGTACGGAGTCACCTAGTGCAG”, the binding signal was 24400 fluorescence intensity (a.u.). With “ACTTGATTGAAATCGAAGCATCTGTTTTCGCGTGTTTGAGCGGAGTCACCTAGTGCAG” the binding signal was 59900 fluorescence intensity (a.u.). “AGTTGATTGGTAAAGTGACATGCTTGAACACTGTTGGAGCCGGAGTCACCTAGTGCAG” was tested, and the binding signal was 54000 fluorescence intensity (a.u.). For “CACATGTGATTGGGCCTCGAGCCTCAGCGTGCGTGCGCCCCGGAGTCACCTAGTGCAG”, the binding signal was 20400 fluorescence intensity (a.u.). For “TCTCATTGACAAGCCAACAAACGCACAGTGTGACAAGCTCCGGAGTCACCTAGTGCAG”, the binding signal was 3600 fluorescence intensity (a.u.). For “ACTAATCATCACATCGCTGTCTCAGATTCTCAGTGACAGACGGAGTCACCTAGTGCAG”, the binding signal was 4120 fluorescence intensity (a.u.). For “AATAATTGAATATATTTTCATAATAAATGTGTGTTGAGTTCGGAGTCACCTAGTGCAG”, the binding signal was 38400 fluorescence intensity (a.u.). “CAACGGTTAGATTAGATTGGTACTTCATGGTACATCGTGGCGGAGTCACCTAGTGCAG” was tested, and the binding signal was 43200 fluorescence intensity (a.u.). With “TCATATGATTAGGATATATCACATCTCATTATATTATATGCGGAGTCACCTAGTGCAG” the binding signal was 17800 fluorescence intensity (a.u.). With “AATTGACGTAATTTCAGGTCGTATTTGTGGTGCAACAACCCGGAGTCACCTAGTGCAG” the binding signal was 16600 fluorescence intensity (a.u.). “AGCCTAATTACGTCATGATTTGACAATGTAATGATACCGTCGGAGTCACCTAGTGCAG” was tested, and the binding signal was 53500 fluorescence intensity (a.u.).
